In the supplement of paper PMC10681739:

How the values were obtained:
ETS1 [1] = target: T1, ETS1 (UniProt P14921); experiment: ETS1 binding intensity (PBM fluorescence), ETS1 alone (arbitrary fluorescence units); higher = stronger binding; details: ETS1 concentration 1 nM; RUNX1 concentration 0 nM
T1 sequence: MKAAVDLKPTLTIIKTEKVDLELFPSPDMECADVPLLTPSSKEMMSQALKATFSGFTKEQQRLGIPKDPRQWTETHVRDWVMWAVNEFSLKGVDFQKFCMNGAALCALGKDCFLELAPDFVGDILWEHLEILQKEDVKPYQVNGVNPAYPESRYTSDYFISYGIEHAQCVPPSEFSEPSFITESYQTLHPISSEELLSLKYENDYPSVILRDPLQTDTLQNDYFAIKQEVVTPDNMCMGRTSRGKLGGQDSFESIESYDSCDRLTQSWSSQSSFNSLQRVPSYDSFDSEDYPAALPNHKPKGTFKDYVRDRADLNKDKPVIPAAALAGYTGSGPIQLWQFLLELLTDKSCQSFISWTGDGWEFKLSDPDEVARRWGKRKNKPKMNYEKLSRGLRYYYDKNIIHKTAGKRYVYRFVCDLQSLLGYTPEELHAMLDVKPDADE

RUNX1 [2] = target: RUNX1 (UniProt Q01196); experiment: RUNX1 binding intensity (PBM fluorescence), RUNX1 alone (arbitrary fluorescence units); higher = stronger binding; details: RUNX1 concentration 2 nM; ETS1 concentration 0 nM
Method: (§1)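 Cooperative gcPBM on 36-bp genomic probes with neighbouring ETS1 and RUNX1 sites. Recombinant human RUNX1 (2 nM) was incubated alone or with ETS1 (25 nM) and detected with anti-RUNX1 antibody plus Alexa488 secondary. Values are medians over 4 replicate spots; the RUNX1+ETS1 data were normalised to the RUNX1-only data. The probes sit in constant array flanks that are not printed.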

ETS1 [3] = target: T1, ETS1; experiment: ETS1 binding intensity (PBM fluorescence) in presence of RUNX1, normalised to ETS1-only experiment (arbitrary fluorescence units); higher = stronger binding; details: ETS1 concentration 1 nM; RUNX1 concentration 25 nM
RUNX1 [4] = target: RUNX1 (UniProt Q01196); experiment: RUNX1 binding intensity (PBM fluorescence) in presence of ETS1, normalised to RUNX1-only experiment (arbitrary fluorescence units); higher = stronger binding; details: RUNX1 concentration 2 nM; ETS1 concentration 25 nM
Method: as §1
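Wherever RUNX1 binding intensity (PBM fluorescence) in presence of ETS1, normalised to RUNX1-only experiment is given: Full-length recombinant human ETS1 or RUNX1 bound to double-stranded 36-bp genomic probes on microarrays, detected by protein-specific primary antibody and Alexa488 secondary, spot fluorescence as median of four replicate spots.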
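Wherever RUNX1 binding intensity (PBM fluorescence), RUNX1 alone is given: Full-length recombinant human RUNX1 bound to double-stranded 36-bp genomic probes on a high-density microarray, scored as Alexa488 fluorescence per spot via anti-RUNX1 antibody, median of four replicate spots.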

Chain of RUNX1 (Q01196 whole entry): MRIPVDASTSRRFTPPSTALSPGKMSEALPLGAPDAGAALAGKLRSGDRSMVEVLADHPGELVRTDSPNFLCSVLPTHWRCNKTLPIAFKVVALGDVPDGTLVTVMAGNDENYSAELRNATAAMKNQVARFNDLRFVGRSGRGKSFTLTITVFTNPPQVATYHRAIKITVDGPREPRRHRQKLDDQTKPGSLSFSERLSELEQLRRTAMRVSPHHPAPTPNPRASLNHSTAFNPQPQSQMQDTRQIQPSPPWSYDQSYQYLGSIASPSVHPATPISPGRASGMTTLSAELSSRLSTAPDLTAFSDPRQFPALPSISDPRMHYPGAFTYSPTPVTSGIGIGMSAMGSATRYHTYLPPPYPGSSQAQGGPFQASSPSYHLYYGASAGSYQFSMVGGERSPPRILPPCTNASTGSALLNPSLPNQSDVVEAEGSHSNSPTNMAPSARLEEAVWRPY

Sequence	ETS1 binding intensity (ETS1 [1])	RUNX1 binding intensity (RUNX1 [2])	ETS1 binding intensity (ETS1 [3])	RUNX1 binding intensity (RUNX1 [4])
TCGTGAAAAAGGAAGTGGATAAAGTGGTTACGGCAA	2040	792	3260	1460
CTTGTGAAATGTATCCTGTGGTTGCCGGCTGAAGTG	499	848	419	1380
AGACCCGGATATGCGCCGGGGACCCCCAGACCGCGC	743	733	697	969
AACTGTCTCTACCCAGGAAGTGGTTTTATTTAAAAG	5160	1020	14900	2190
ACCATCCTGTAGTCTGTTAAGTGAGCAACCGCATTA	447	1130	948	1900
GCGATCGGAGCGGAAGTGGAGCTACCGCCACCGCCG	7540	819	8910	1290
GCCATCCAGGAAGTACAGACTCCCTGACCGCACTGA	1030	1140	5400	2110
GGCTTTCCGTTCAAGGATCTTTTTGCGGTCTTTGTC	445	1610	777	3270
GGGAGGTCACATCCTGCCCGCGGTCTCAGAAAAGCT	821	782	989	2080
CACCGGAAAAGGCAAGCGCGGCCGCGCGGTTGGCGC	675	745	1090	1160
AGCGCCGGAAGTGTGTCTGCGTAAAACTGCGGCTCG	3490	740	3720	1520
TTGACCCGGACGTGGACAAAAGACCGCAAAGGACGC	806	1100	3090	1540
TCCACATCCTGCTCCTCGGGTTTGCGGCGAGGACTC	593	809	1010	2660
ACGTCTGTTTCCTGTGATTGAAACCGCAAGAAGAAG	783	4510	2250	18500
CCTCACTAACATCCTGTTGAGGTGTCCCACAAACCA	1110	801	1090	1490
GTGGTCGGGAGGGGAAGTGAGGCGGTTACCTCGGCG	684	790	689	925
GTCGGAAGTGGCCGTGAGCCCAAGCCGCGGTCCCGG	480	678	486	951
GGGGAAAGGAAGAGGAAACCGCGAGTGCAAAGGCCC	679	1140	1580	2330
GGAGGGGAGCAGGAAGCTGAGGTTTTGTGAGTCAGA	1090	753	2490	1070
GCCTGCACCCTAGTTCCGGTGTGGGTGGAGGGGCCG	1040	4050	999	4850
TTGGTCAGCCTGCTTCCGGCTGTGGCTTCAGTTAGT	1770	774	1920	1420

Sequence	ETS1 binding intensity (ETS1 [1])	RUNX1 binding intensity (RUNX1 [2])	ETS1 binding intensity (ETS1 [3])	RUNX1 binding intensity (RUNX1 [4])
TTTGATTTCCTGTCTCCATGTTGTGGTCAAGATTGC	1080	1370	2990	4420
ACCTCAGGTACCGGAAGACCACAATTCCCAGGAGTC	2950	965	4740	1740
GCCACTTCCTGGAAAACAGTAATTACCACACGTCTC	464	1100	546	2160
CTAGGCCACCGGAAGTCTCCGCAGTGGTTTTGCAAA	14900	762	25800	1610
GCCGTCACTTCCGTCATTCAAACCGCCCGCCAATGG	823	1050	1160	2520
CAACCTGCTATAAGGAAGTTAAACCGCAGCTCACCG	718	3670	5980	5610
CCTCAAAACCCGGAAACGCCTTGCGGGGCAGTGTGG	3330	789	4480	1400
CACTTCCTCTGTGACTGCAGGTTTCCAACCACAAGC	601	988	1510	2370
AACTGCCTGGTGGCCGGAAACCGCTGGAGGGAGGGC	4740	793	10100	1130
TTCAACAAGGTTTTCCTGTGGTTACCCCATGCTTTG	364	1040	451	1680
CTTCAAAGTCAGGAAACCGTTAAACCACACTGCATC	716	1100	1910	1360
CAGATTCAAGGAAGTGGTGGTGGTTTGGTGTCGTTG	738	755	1370	907
GGCATTCACTTCCGGTCTGGGGCCTGCGGCGGCGGC	18600	793	19400	2260
CAAGAGCCGGAAGTCCCTTGTGCCGCAGTCCTTCCC	5720	800	6680	1510
CTACTTTCCGGTCAACGCGGCCTGCGGTACCACCTC	438	1160	720	2720
CTTTGCTGCAGGATGTTCTAACCACAAGCCCAGGAG	1070	3030	6670	7310
GAGGGCCTGGGAGGAAGTGGGTTTTGCATACAGTCC	1870	673	2510	1330
CATGCGTCACCTTCCTGTGTGGTCAGCAGTGCTTGC	383	915	468	1420
GCGCGGCGCGACCGGACGCTGCGGGCGGGGAAGAGG	3230	734	5990	929
ACACCGGAAGCCCAACAGCATGCCGAGTAACCACCC	1120	864	1170	1310
GGCGGGACTTCCGGCGTCTCCCCTCGGCGGTTGCTT	2330	751	2700	1980

Sequence	ETS1 binding intensity (ETS1 [1])	RUNX1 binding intensity (RUNX1 [2])	ETS1 binding intensity (ETS1 [3])	RUNX1 binding intensity (RUNX1 [4])
GACTATGTGCTTCCGGTCTCCAATACCGCAGGAGGG	4950	981	13600	2690
TGACTTCCTCCTCTTCACTAACAGAAACCTCAATTT	440	1400	526	2570
ATCAGAGCGGAAATCTCAGTCTTGTGTGGGGACCTG	1960	647	1820	919
GCACCGTCTACCCGGAAGTTGTGGGCTGGGAGGGAT	5610	813	9990	1430
GGCTTCCTGCCCAACTACCAAGAAAAAGCCACAAAG	453	1100	962	2040
CAGACCAGCCCAGGAAACAAGGAACCACAAAGCCAC	656	842	2260	992
AAGAGGAAATAAATACCAGAGTGAACCCACAAACCT	441	892	943	903
CTGCGCGGCCGGAAGTCGGCGGTTTCCCAGACGACG	20800	759	30000	2820
CACCTCACAGCCCGGATACAAACCGCCTACCCGCCC	780	1300	980	1230
AGAGGCAGCTTCCGGAGACTGCTCTGTGGCCAGTTT	794	711	1070	1310
AGCACTTCCGTTTGGGCAGGGCTGCGGGCCGGAGGG	911	746	831	2130
CACCCGAACGGAAACACCTGCGGCTGAGGGGAGGGG	959	989	1110	938
GTAAGTAGGCCAGGAAGTGGTCACTGCAGCATGTGA	3740	722	4960	1440
AGGCAGCACAGGAAGTTATAACCACATGTACACTTG	3790	781	11900	1960
TTTCTGACACTCTCAGGATGTGGGTTTTCGCACTGT	1230	797	6000	1350
AATGGGCTTGGTTTCCTGTGGGTTTGTAGCTTTGTA	519	899	685	2120
CATTGATCAAAGACAGGATGTGGTAACAGGCAGTTA	8340	760	39500	3100
CCCAAGCTACGGAAGTTAAACCTCAAACATGAAATC	1110	1040	1420	1410
CACCTGGCCCGGACGGCTGCGGTCTGGAGGGCTGTC	386	1650	792	2050
ACCACCCACTTCCCGCGCAGTTCCAAACCGCGACCA	302	1590	795	5270
CCCGCCACTTCCCTGCCTCTGCGGGAGCCCCCCAGC	573	938	545	1430

Sequence	ETS1 binding intensity (ETS1 [1])	RUNX1 binding intensity (RUNX1 [2])	ETS1 binding intensity (ETS1 [3])	RUNX1 binding intensity (RUNX1 [4])
TGATGCACTTCCTGAGGGCCCGCATGTGGTAAACAC	495	834	880	1480
GCAGAAACAGGAAGAGACAGGGCTGACCGCAGCAGG	1290	1230	6300	2340
GCTGACCCGGAAGCGCTCGTGACCACCATCTCCGAC	1760	912	2590	1370
GAGCTGCTCCGGAAGGGTGGTGTGTGGTCAACCTTG	759	876	1520	1050
TAGACTAACAGGGGAGGAAGTGGGTTGCAAGCCGTG	2030	683	2740	868
TCGTGTTCTCTTCCGTTCTGTGGTAGCTTTTTGGTA	655	1470	557	1870
TGAGAAAGCTATTTCCGCCCACAAAGAGGCAAGTCT	1420	763	1370	1570
CAGAAAAGGCAGGAAGTGGTACAAACCACAAAAGGC	5820	1320	49600	8000
CTGGTAGAAAAGGAAGCAGGTTGTGGTGAGCATTTA	837	767	1720	932
CACGGAGCCACTTCCGGCGGCTGTGGGCGCAAAACC	3620	752	4210	3120
ATTAGAGGTAGAGGAAATACCACATGCAAAGGTTTG	793	785	1090	863
GCACTACATTTCCCAGCTTTCCTCGCGGTAAAGAGA	456	1270	429	1270
CACTTCCTATCGCTACATAACAAATTACCACAGACT	451	2490	642	6310
AGCCGTTTCCGGCGCTCTACCCCGCCGCAGGCCGAG	833	859	979	2300
ACCATATCCTGAGAATGAACCATGTGGTGGATGCAC	519	795	487	1270
AAGTTTTGGGTTTTCCGCCCACAGCCGCCGAAAGTG	630	888	684	1090
GAGAAAAGAGACTGAGGATGTGGTTTGGGGTGTGGG	661	844	6260	1050
ACAGGCTGTCTGCTTCCGTCAGCGGTTATTCCCTTG	523	882	602	1340
TGAGTCACATCCTGCAGGGCTGCGGTATCCTGGCTT	773	928	1680	3310
CCAGTACCCCACTTCCTGACCAAACCACAAAGGTCA	635	2980	2450	8080
